# High-throughput results deposited in PubChem by National Center for Advancing Translational Sciences (NCATS).
# Hits are enriched below; roughly 19% of the tested compounds scored in any of these assays.
# CHX counter – counter-screen hit for Shiga toxin inhibitors, cycloheximide; 300,000 tested, 12% active; cell reporter, cycloheximide protein synthesis inhibition counterscreen; AID 2314; max response, %; in the data active means max response mostly above about 13%, no sharp cut-off; inactive means mostly below about 14%; further: read at 38.3 µM for the half of the compounds with a filed dose; 0% is about no effect
# Shiga toxin inh – Shiga toxin inhibition; Vero cells, Shiga toxin protein synthesis inhibition reporter; inhibition, % at 38.7 µM; 290,000 tested, 9.2% active; in the data active means inhibition mostly above about 28%, no sharp cut-off; inactive means mostly below about 43%; further: 0% is about no effect
# Pf growth 48h – inhibits P. falciparum growth in the first generation, 48 h | P. falciparum luciferase growth in erythrocytes, 48 h | Potency, µM (titrated, usually from 28.7 µM), inactives show at the top dose activity change, negative = inhibition, hits mostly inhibitors | 310,000 tested, 5.9% active | AID 504832; further: potency means the concentration at half of the fitted maximal effect; on the % scale 0 is the no-effect control and ±100 the full control effect
#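 Cell-based growth assay: transgenic P. falciparum expressing firefly luciferase, cultured in red cells within RPMI 1640 containing 0.5% w/v Albumax, 24 mM bicarbonate and gentamycin. A drop in luciferase activity indicates inhibition.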
# Lassa entry inh – inhibitors of Lassa virus binding or cell entry | Lassa virus pseudotype entry inhibition, cell reporter | AID 540256 | 300,000 tested, 1.2% active | Potency, µM (series often up to 37.9 µM), inactives show at the top dose activity change, negative = inhibition, most hits filed as inhibitors; calls by dose curve; tested in HEK293 cells; further: potency means the concentration at half of the fitted maximal effect; on the % scale 0 is the no-effect control and ±100 the full control effect; nearly all actives have a fitted effect of over 50% in size
# MARV entry inh – Marburg virus entry inhibition; Marburg virus pseudotyped entry inhibition, cell reporter; Potency, µM (highest dose often 37.8 µM), without a hit: top-dose activity change, negative = inhibition, hits mostly inhibitors; 300,000 tested, 1.8% active; AID 540276; calls by dose curve; tested in HEK293 cells; further: potency means the concentration at half of the fitted maximal effect; on the % scale 0 is the no-effect control and ±100 the full control effect
# Pf growth 96h – P. falciparum growth inhibition at 96 hours; Potency, µM (titrated, usually from 28.7 µM), for the others: at the top dose activity change, negative = inhibition, actives largely listed as inhibitors; AID 504834; 320,000 tested, 6.9% active; P. falciparum luciferase reporter growth, 96 h; further: potency means the concentration at half of the fitted maximal effect; on the % scale 0 is the no-effect control and ±100 the full control effect
#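 P. falciparum expressing integrated firefly luciferase, in erythrocytes at 2% hematocrit, 0.05% parasitemia, incubated with compounds 96 h at 37 C, 5% CO2. Growth inhibition read as loss of luminescence; two-generation exposure targets delayed-death apicoplast inhibitors.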
# Numbers without * were called inactive; i = inactive; ? = inconclusive; / = no result given; [ ] = dose if it differs, or a comment. Unless noted, the call rests on the fitted dose curve; in most records, active means well fitted inhibition curve with a large enough effect; inconclusive means small, poorly fitted or top-dose-only effect, or another doubt; inactive means no such curve, though single readings can be large or run the other way.
SMILES,CHX counter,Shiga toxin inh,Pf growth 48h,Lassa entry inh,MARV entry inh,Pf growth 96h
Cc1oc(CC(C)C)cc1C(=O)Nc1ccc(C(=O)O)cc1,57*,43,26%,2%,16%,-20%
O=[N+]([O-])c1cc(/C=N/NC(=S)Nc2ccccc2Cl)ccc1Cl,10,21,-19%,?,8.9µM*,59%[5.75 µM]
CCN(Cc1ccccc1)c1ccc(/C=N/N=C(N)N)cc1,-4,-17,1.5µM*,8.2µM*,6.5µM*,1.7µM*
COc1cc2nc(N3CCN(C(=O)OCc4ccccc4)[C@H](C(=O)NC(C)(C)C)C3)nc(N)c2cc1OC,-2,-10,2.9µM*,/,?,5.2µM*
COc1ccc(OCc2cc(C(=O)N3CCCN(C(C)=O)CC3)no2)c(Cl)c1,32*,43*,8%,/,/,11%
COc1cccc(OCCNc2cc(Cl)ccc2[N+](=O)[O-])c1,42*,73*,?,1%,2%,?
COCCN(C(=S)Nc1ccc(C)cc1C)C(C)c1ccco1 (configuration not stated),19*,15,?,13%[46.1 µM],10%[46.1 µM],7%
Cc1csc2nc(CCNS(=O)(=O)c3cccs3)cn12,18*,32,/,/,-2%,85%
CCOC(=O)c1ccc(NC(=O)CSc2nc(C)c(Cc3ccccc3)c(=O)[nH]2)cc1,/,/,/,10%[46.1 µM],0%[46.1 µM],/
Cc1[nH]nc(N=CC2=C(O)CC(C)(C)CC2=O)c1-c1ccccc1,1,-5,35%,-23%[46.1 µM],-4%[46.1 µM],28%
CN1CCN(NC(=O)c2cccs2)CC1,-1,-6,14%,/,22%[46.1 µM],-5%
Cc1cc(C)cc(NC(=O)[C@H](NC(=O)[C@@H]2Cc3ccccc3CN2)c2ccccc2)c1,8,13,?,30%[46.1 µM],1.4µM*,?
O=C(CSc1ncn[nH]1)c1ccccc1,17,52*,15%,14%,5%,16%
CCOC(=O)c1c(C)[nH]c(N=Nc2ccccc2C)c1C,38*,81*,19%,?,?,/
O=c1ccc(-c2nc3cc(Cl)ccc3n2Cc2ccccc2)c[nH]1,-4,1,?,-2%[46.1 µM],?,9.3µM*
C(=N\Nc1nc(Nc2ccccc2)nc(Nc2ccccc2)n1)/c1ccncc1,-2,-9,0%,-11%,?,-27%
Cc1ccc(C(=O)NCCSC(C)(C)C)cc1[N+](=O)[O-],54*,95*,32%,12%,?,-17%
Cc1ccccc1OCC(=O)Nc1ccc(C(N)=O)cc1,-1,20,/,-6%,17%,5%
CCN(CC)S(=O)(=O)c1ccc(-c2nnc(SCc3nnc(-c4ccccc4)o3)o2)cc1,-6,-15,0%,?,?,3.7µM*
COc1cc(-c2noc(-c3ccc(N4CCCCC4)c([N+](=O)[O-])c3)n2)cc(OC)c1OC,/,/,/,1%[46.1 µM],2%[46.1 µM],/
Cc1ccc(NC(=O)/C=C/c2cccc([N+](=O)[O-])c2)nc1,-2,-5,25%,18%,?,-94%[5.75 µM]
CCOc1ccc(S(=O)(=O)N(C(=O)c2ccncc2)c2ccc3oc(C)c(C(=O)OC)c3c2)cc1,/,/,/,?,10µM*,/
O=C(Nc1ccc(CN2CCOCC2)cc1)c1ccc(Br)o1,43*,69*,66%,/,/,196%
Cc1nc2ccc(S(=O)(=O)Nc3cccc(-c4nc5cccnc5s4)c3)cc2s1,7,16,20%,8%,-4%,-19%
COc1ccc(CNC(=O)CCCC2=NS(=O)(=O)c3ccccc3N2)cc1,-1,-2,13%,9%[46.1 µM],?,10µM*
SMILES,CHX counter,Shiga toxin inh,Pf growth 48h,Lassa entry inh,MARV entry inh,Pf growth 96h
CC(=O)Nc1ccc(NC(=O)C/C(C)=N/NC(=O)COc2cc(C)c(Br)cc2Br)cc1,4,-11,37%,14%[46.1 µM],?,12%
Cc1nonc1C1CCCN1C(=O)c1cc(COc2ccc(F)cc2Cl)on1 (configuration not stated),29*,41,2%,/,/,?
O=C(COC(=O)COc1ccccc1)Nc1ncc([N+](=O)[O-])s1,/,/,2%,6%,?,-1%
O=c1c2ccccc2nc(-c2ccccc2)n1Cc1ccccc1,22,83*,17%,?,36%,-23%
O=[N+]([O-])c1cc(-n2cnnn2)c(O)c([N+](=O)[O-])c1,1,9,-1%,/,/,9%
CCOC(=O)C1CCCN(C(=O)c2cc3nc(-c4cccc(OC)c4)cc(C(F)(F)F)n3n2)C1 (configuration not stated),-3,-4,12µM*,?,?,/
Cn1c(NCc2cc(Br)ccc2O)nc2ccccc21,27*,66*,?,?,-6%,28%
Oc1cccc(/C=N\Nc2nncc(-c3ccccc3)n2)c1,64*,50*,25%,-20%,11%[46.1 µM],-19%
CCCOc1ccc(CCN2CCC(=O)NC2=O)cc1C,10,35,?,2%,11%,?
COc1ccc(Br)cc1/C=N/N1CCN(Cc2ccccc2Cl)CC1,-2,/,0%,-2%,-13%,17%
O=C(Nc1ccc(F)cc1)c1cccc(N2C(=O)c3ccccc3C2=O)c1,3,-2,12%,11%,16%[46.1 µM],-1%
O=C(/C=C/c1ccco1)Nc1cccc(S(=O)(=O)N2CCOCC2)c1,2,13,15%,-3%,?,?
O=C(O)c1cccc(C(=O)Nc2cccc(NC(=O)C3CCCO3)c2)c1 (configuration not stated),2,10,277%,10µM*,11µM*,?
CSCC(=O)Nc1nc(-c2ccc3c(c2)OCCO3)cs1,51*,119*,i,/,/,332%
O=C(CSc1ncnc2c1oc1ccccc12)Nc1nc2ccccc2s1,-3,10,?,/,/,1%
COc1cc(/C=N/NC(=O)c2ccncc2)ccc1OCC(=O)Nc1ccccc1,30*,56*,8%,-7%[46.1 µM],?,0%
N/C(=N\OC(=O)c1ccc(Br)cc1)c1ccncc1,45*,52*,78%,13%[46.1 µM],?,-24%
Cc1ccc(NC(=O)COCC(=O)Nc2ccc(C)cc2)cc1,-2,-2,23%,/,/,-14%
O=C(Cn1nc(CNc2ccc(Cl)cc2)[n+]2c1CCCCC2)c1ccc(Br)cc1,-6,-16,0.93µM*,14%,-1%,?
CCc1cccc(CC)c1NC(=O)c1cccc(NC(=O)c2ccccc2)c1,-2,11,/,21%,?,?
O=c1c2cc(N3CCOCC3)ccc2[nH]c(=S)n1Cc1ccco1,11*,7,9%,-12%,-6%,/
CCc1ccc(NC(=O)c2cnc3n(c2=O)CCS3)cc1,10,27,/,/,/,205%
CCOc1ccc(-c2cc(C)[n+](CCN3CCOCC3)c(-c3ccc(OCC)cc3)c2)cc1,0,3,0.66µM*,-27%,?,0.37µM*
O=C(N/N=C/c1ccc(O)c(O)c1)c1ccc(CSc2cccc3cccnc23)cc1,3,-22,0%,-11%,-5%,/
O=C(O)c1ccc(N2C(=O)CC(N3CCN(c4cccc(C(F)(F)F)c4)CC3)C2=O)cc1 (configuration not stated),-1,14,14%,0%[46.1 µM],-1%[46.1 µM],-5%
